Assay outcomes (PubChem)
CYP2C19 act = increases human CYP2C19 enzyme activity | 96,000 tested, under 10 active | P33261 | activation factor at 5 µM | recombinant CYP2C19, luciferin-H EGE luminescence; stronger effect = higher value; 0 = fully inhibited enzyme, 1 = untreated enzyme;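 active = activation factor of at least 2 at 5 µM in the primary screen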;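 note: 0 = wells with 2.5 mM tranylcypromine and 1 = vehicle-only wells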
CYP2C19 inhib = blocks human cytochrome P450 2C19 | P33261 | CYP2C19 Supersomes, luciferin-H EGE luminescence, 30 min | inhibition, % at 5 µM | 21% of 96,000 active;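 active = CYP2C19 inhibition above a set limit at 5 µM in the primary screen, cut at about 50% in these data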;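 note: plate controls were negative control wells for no effect and 2.5 mM tranylcypromine positive control for full effect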
CYP2C9 act = increases human cytochrome P450 2C9 activity | P11712 | recombinant CYP2C9, luciferin-H conversion, luminescence; stronger effect = higher value; factor 1 = untreated enzyme, 0 = blocked | activation factor at 5 µM | 1.4% of 96,000 active | AID 1024;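 active = activation factor of 2 or more for CYP2C9 at a 5 µM dose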;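 note: 0 = sulfaphenazole-blocked wells and 1 = vehicle-only wells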
CYP2C9 inhib = human CYP2C9 inhibition | P11712 | CYP2C9 Supersomes, luciferin-H conversion, luminescence | inhibition, % at 5 µM | 20% of 96,000 active | AID 777;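 active = blocking of liver enzyme CYP2C9 beyond about 50% at 5 µM, limit read from the data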
Cav3 T inh = human Cav3.2 channel inhibition, primary screen | Cav3.2-expressing cells, Fluo-4 calcium fluorescence FDSS; stronger effect = lower value | B-score at 10 µM | 4% of 100,000 active | AID 449739;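 active = single-dose well whose peak fluorescence ratio is a statistical outlier from its plate by either plate-standardised score or position-corrected B-score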
Target sequence (O95180 whole entry, looked up): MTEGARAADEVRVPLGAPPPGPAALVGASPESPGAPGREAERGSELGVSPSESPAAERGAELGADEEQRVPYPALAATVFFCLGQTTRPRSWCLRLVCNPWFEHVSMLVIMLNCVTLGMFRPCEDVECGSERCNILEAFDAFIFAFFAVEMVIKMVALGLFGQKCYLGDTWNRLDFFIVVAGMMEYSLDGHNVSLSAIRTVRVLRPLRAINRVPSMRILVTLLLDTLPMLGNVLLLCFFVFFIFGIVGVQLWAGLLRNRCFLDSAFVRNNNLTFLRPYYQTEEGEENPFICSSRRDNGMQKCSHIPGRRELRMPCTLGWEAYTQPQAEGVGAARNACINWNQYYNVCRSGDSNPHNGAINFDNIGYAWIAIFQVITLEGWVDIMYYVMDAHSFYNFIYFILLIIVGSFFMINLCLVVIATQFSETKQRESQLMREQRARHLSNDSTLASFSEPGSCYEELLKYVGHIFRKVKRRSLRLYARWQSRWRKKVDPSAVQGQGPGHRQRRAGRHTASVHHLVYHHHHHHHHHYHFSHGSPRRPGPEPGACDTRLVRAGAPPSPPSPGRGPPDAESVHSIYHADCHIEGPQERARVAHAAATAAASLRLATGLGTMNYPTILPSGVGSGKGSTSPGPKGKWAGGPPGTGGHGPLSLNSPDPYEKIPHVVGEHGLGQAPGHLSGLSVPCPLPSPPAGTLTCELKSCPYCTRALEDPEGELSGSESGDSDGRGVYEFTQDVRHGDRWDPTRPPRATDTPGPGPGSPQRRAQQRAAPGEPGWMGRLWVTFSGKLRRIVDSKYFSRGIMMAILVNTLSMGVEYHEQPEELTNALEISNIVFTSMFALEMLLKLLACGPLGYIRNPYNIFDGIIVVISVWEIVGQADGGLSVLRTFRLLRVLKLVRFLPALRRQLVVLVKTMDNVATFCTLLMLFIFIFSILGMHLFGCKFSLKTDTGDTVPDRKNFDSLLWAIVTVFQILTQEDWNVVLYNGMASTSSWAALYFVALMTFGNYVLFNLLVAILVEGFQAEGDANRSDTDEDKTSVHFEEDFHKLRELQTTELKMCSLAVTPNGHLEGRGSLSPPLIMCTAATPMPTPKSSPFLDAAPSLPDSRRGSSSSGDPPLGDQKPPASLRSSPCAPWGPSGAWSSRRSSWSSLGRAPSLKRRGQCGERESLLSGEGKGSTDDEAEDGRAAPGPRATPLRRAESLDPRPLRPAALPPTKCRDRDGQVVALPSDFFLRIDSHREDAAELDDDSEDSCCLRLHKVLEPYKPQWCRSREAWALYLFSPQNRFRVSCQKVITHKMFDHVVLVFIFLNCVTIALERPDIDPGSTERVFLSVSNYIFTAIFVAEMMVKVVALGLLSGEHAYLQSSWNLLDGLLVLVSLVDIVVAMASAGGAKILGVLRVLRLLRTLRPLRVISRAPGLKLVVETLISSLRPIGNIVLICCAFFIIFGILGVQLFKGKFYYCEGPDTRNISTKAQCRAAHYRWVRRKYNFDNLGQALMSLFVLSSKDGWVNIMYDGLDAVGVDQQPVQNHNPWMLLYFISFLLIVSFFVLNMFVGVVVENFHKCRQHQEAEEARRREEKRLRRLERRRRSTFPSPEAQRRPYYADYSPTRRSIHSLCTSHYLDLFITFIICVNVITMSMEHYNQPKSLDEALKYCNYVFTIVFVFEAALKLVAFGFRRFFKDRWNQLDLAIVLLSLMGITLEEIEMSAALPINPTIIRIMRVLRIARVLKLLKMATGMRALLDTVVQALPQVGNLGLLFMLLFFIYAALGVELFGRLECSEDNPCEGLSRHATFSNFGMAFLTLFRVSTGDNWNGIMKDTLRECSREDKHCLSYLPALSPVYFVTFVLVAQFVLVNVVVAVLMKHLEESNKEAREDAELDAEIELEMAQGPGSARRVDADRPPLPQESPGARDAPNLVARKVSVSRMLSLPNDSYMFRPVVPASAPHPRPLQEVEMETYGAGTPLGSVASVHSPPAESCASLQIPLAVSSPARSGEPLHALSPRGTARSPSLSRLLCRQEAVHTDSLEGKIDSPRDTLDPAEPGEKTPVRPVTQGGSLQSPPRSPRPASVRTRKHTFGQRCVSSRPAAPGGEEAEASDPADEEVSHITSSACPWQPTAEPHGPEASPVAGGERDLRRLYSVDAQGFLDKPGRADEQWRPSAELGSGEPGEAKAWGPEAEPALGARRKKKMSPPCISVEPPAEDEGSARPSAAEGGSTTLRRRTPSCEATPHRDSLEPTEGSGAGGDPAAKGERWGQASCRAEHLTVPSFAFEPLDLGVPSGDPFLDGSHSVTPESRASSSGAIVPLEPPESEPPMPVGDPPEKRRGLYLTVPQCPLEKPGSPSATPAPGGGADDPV
* = called active by the depositor. This is a sample that favours compounds with a hit; in the whole collection about 27% have one here.

`O=S1(=O)CC(N2CCCCC2)C(N2CCCCC2)C1` (configuration not stated) gave CYP2C19 act 1, CYP2C19 inhib -0.5, CYP2C9 act 1, CYP2C9 inhib 4.1 and Cav3 T inh -0.0422.
`O=c1oc(-c2ccc(Br)o2)nc2ccccc12` gave CYP2C19 act 0.2, CYP2C19 inhib 76.7*, CYP2C9 act 0.9, CYP2C9 inhib 6.6 and Cav3 T inh 0.0757.
Screening COc1cc2[nH]ccc(=O)c2cc1OC returned Cav3 T inh -0.883.
O=[N+]([O-])c1ccccc1CNC(Cc1ccccc1)c1ccccc1 (configuration not stated) was read as CYP2C19 act 0.1, CYP2C19 inhib 90.0*, CYP2C9 act 0.6, CYP2C9 inhib 39.7 and Cav3 T inh -1.04.
Cn1cccc1Cc1nnc(SCC(=O)Nc2ccccc2F)n1-c1ccc(F)cc1 was read as CYP2C19 act 0.9, CYP2C19 inhib 14.4, CYP2C9 act 0.7, CYP2C9 inhib 28.6 and Cav3 T inh -2.43.
CC1CC(C)CN(CCCNC(=O)Cn2ncn3cccc3c2=O)C1 (configuration not stated) was read as CYP2C19 act 1, CYP2C19 inhib -1.5, CYP2C9 act 0.9, CYP2C9 inhib 6.3 and Cav3 T inh 0.41.
CCS(=O)(=O)N1CCN(C(=O)C(c2ccccc2)c2ccccc2)CC1 was read as CYP2C19 act 0.9, CYP2C19 inhib 9.8, CYP2C9 act 0.9, CYP2C9 inhib 14.2 and Cav3 T inh 0.0438.
`CCOC(=O)N1CCC(NC(=O)c2cccc3c2C(=O)N(CCOC)C3)CC1` gave CYP2C19 act 0.7, CYP2C19 inhib 33.5, CYP2C9 act 0.1, CYP2C9 inhib 87.7* and Cav3 T inh 0.222.
Screening CCOc1ccc(C(=O)NC2CCN(C(=S)NCc3ccco3)CC2)cc1 returned CYP2C19 act 0.8, CYP2C19 inhib 16.8, CYP2C9 act 0.8, CYP2C9 inhib 18.6 and Cav3 T inh 0.164.
CC(C)OCCCNC(=O)c1cccs1 was read as CYP2C19 act 0.5, CYP2C19 inhib 46.5, CYP2C9 act 0.9, CYP2C9 inhib 8.3 and Cav3 T inh 0.595.
`CCOC(=O)C1=C(N)n2c(s/c(=C\c3cccs3)c2=O)=C(C(=O)OCC)C1c1cccs1` (configuration not stated) gave CYP2C19 act 0.7, CYP2C19 inhib 28.7, CYP2C9 act 0.2 and CYP2C9 inhib 78.5*.
COc1cccc(C2C(C(=O)c3cccs3)=C(O)C(=O)N2CCCn2ccnc2)c1OC (configuration not stated) was read as CYP2C19 act 0.2, CYP2C19 inhib 77.2*, CYP2C9 act 0.1 and CYP2C9 inhib 88.6*.
Screening CCCn1c(-c2cccnc2Cl)nc2cc(Cl)c(Cl)cc21 returned CYP2C19 act 0.6, CYP2C19 inhib 38.8, CYP2C9 act 0.4, CYP2C9 inhib 56.3* and Cav3 T inh -0.9.
Screening O=C(CSc1nnc(-c2ccccn2)n1Cc1ccco1)c1ccc(Cl)cc1 returned CYP2C19 act 0.7, CYP2C19 inhib 26.9, CYP2C9 act 0.3, CYP2C9 inhib 71.4* and Cav3 T inh -4.99*.
CC(CCc1ccccc1)NC(=O)c1ccc(C(=O)NC(C)CCc2ccccc2)cc1 (configuration not stated) was read as CYP2C19 act 0.9, CYP2C19 inhib 9.6, CYP2C9 act 0.8 and CYP2C9 inhib 16.3.
O=C(Nc1ccccc1Cl)ON=C1c2ccccc2-c2ccccc21 was read as CYP2C19 act 0.7, CYP2C19 inhib 29.5, CYP2C9 act 0.2, CYP2C9 inhib 77.8* and Cav3 T inh -1.09.
`COc1ccc(-n2nnc3c(SCC(=O)Nc4ccc5c(c4)OCCO5)ncnc32)cc1` gave CYP2C19 act 0.9, CYP2C19 inhib 9.5, CYP2C9 act 0.6 and CYP2C9 inhib 40.5.
Screening CC(C)Cn1c2c(c(O)c(C(=O)Nc3ccc(F)cc3)c1=O)CCCC2 returned CYP2C19 act 1.2, CYP2C19 inhib -15.3, CYP2C9 act 0.7, CYP2C9 inhib 27.5 and Cav3 T inh 0.00562.
`CCCCC(c1nnnn1CCOC)N1CCN(Cc2ccccc2)CC1` (configuration not stated) gave Cav3 T inh 0.59.
Screening Cc1ccc(C)c2[nH]c(=O)c(CN(Cc3ccco3)C(=O)Nc3ccccc3)cc12 returned CYP2C19 act 0.7, CYP2C19 inhib 26.3, CYP2C9 act 0.6, CYP2C9 inhib 39.9 and Cav3 T inh -5.97*.
For Cc1cc(C)n(C2CCCCC2OC(=O)c2ccccc2)n1 (configuration not stated) the results were CYP2C19 act 0.5, CYP2C19 inhib 53.0*, CYP2C9 act 0.8, CYP2C9 inhib 18.9 and Cav3 T inh -2.31.
`O=C(CSc1ccc2ccccc2c1)Nn1cnnc1` gave CYP2C19 act 0.1, CYP2C19 inhib 88.4*, CYP2C9 act 0.1, CYP2C9 inhib 90.5* and Cav3 T inh 0.609.
S=c1[nH]nc(C2CCCCC2)n1/N=C/c1cccs1 was read as CYP2C19 act 0.8, CYP2C19 inhib 20.4, CYP2C9 act 0.9 and CYP2C9 inhib 10.9.
For CCOC(=O)c1cc(CN2CCOCC2)oc1-c1ccccc1 the results were CYP2C19 act 0.7, CYP2C19 inhib 25.7, CYP2C9 act 0.8, CYP2C9 inhib 22.0 and Cav3 T inh 0.35.
CCCOc1ccccc1N/C(=N/c1nc(C)cc(C)n1)NC(=O)COc1ccc(OC)cc1 was read as CYP2C19 act 0.1, CYP2C19 inhib 89.8*, CYP2C9 act 0.1, CYP2C9 inhib 92.4* and Cav3 T inh -4.96*.
For O=C(CNC(=O)c1ccccc1)NC1(C(=O)NC2CCCC2)CCCCC1 the results were CYP2C19 act 0.9, CYP2C19 inhib 8.9, CYP2C9 act 1, CYP2C9 inhib 4.3 and Cav3 T inh -1.48.
`COc1cccc(N(CC(=O)NCCSc2ccc(Cl)cc2)S(C)(=O)=O)c1` gave CYP2C19 act 0.9, CYP2C19 inhib 13.5, CYP2C9 act 0.8, CYP2C9 inhib 16.3 and Cav3 T inh -5.54*.
For Cc1nnc2ccc(N3CCOCC3)nn12 the results were CYP2C19 act 1.2, CYP2C19 inhib -19.3, CYP2C9 act 0.9, CYP2C9 inhib 10.2 and Cav3 T inh 1.35.
`O=C(c1ccc(Cl)s1)N1CCN(c2nc3ccccc3s2)CC1` gave CYP2C19 act 0.8, CYP2C19 inhib 17.3, CYP2C9 act 0.9, CYP2C9 inhib 14.3 and Cav3 T inh -1.85.
For Cc1cc(C)c2nc(SCC(=O)Nc3ccc(S(=O)(=O)N4CCCC4)cc3)c(C)cc2c1 the results were CYP2C19 act 0.6, CYP2C19 inhib 37.9, CYP2C9 act 0.1, CYP2C9 inhib 88.0* and Cav3 T inh -1.29.
